# From PubChem BioAssay (EPA / NIEHS)
# Where “and” joins values, the source holds several entries; their conditions need not be identical. Equal entries are not always repeated. Inconclusive results are not listed. Calls of active or inactive are those of the source. The calls were made as follows: active = hit-call score of the fitted dose curve at least 0.9, where 1 is the maximum; inconclusive = response in the unintended direction; inactive = score below 0.9.
# Experiments:
# [1] = molecular target: rat CYP3A2, Cyp3a2 (gene 266682) (UniProt P05183); test: NVS_ADME_rCYP3A2: NovaScreen (NVS) CYP450-related Enzyme Activity (ADME) Assay for rat CYP3A2 (AID 2283128)
# Summary of the method: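 Cell-free rat CYP3A2 enzyme assay with fluorescent substrate, read 0.5 h after dosing. Primary duplicate screen at 10 uM; actives run in concentration-response up to 20 uM, relative to acetonitrile baseline.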
# [2] = molecular target: human AKT serine/threonine Kinase 2 (AKT2), AKT2 (gene 208) (UniProt P31751); test: NVS_ENZ_hAKT2: NovaScreen (NVS) Enzymatic Assay for human AKT serine/threonine Kinase 2 (AKT2) (AID 2283141)
# Summary of the method: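 Cell-free fluorescence/electrophoretic mobility shift readout of recombinant human AKT2 activity, 1 h after chemical dosing. Duplicate primary screen at 25 uM, then singleton concentration-response up to 50 uM; loss of signal versus DMSO baseline.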
# [3] = molecular target: human Caspase 5 (CASP5), CASP5 (gene 838) (UniProt P51878); test: NVS_ENZ_hCASP5: NovaScreen (NVS) Enzymatic Assay for human Caspase 5 (CASP5) (AID 2283137)
# Summary of the method: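 E. coli-derived enzyme, cell-free, 2 h incubation, fluorescence intensity. 25 uM duplicate single-point; hits → concentration series to 50 uM. DMSO baseline, positive/negative controls on every plate.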
# Caspase-3 (Homo sapiens) = Caspase-3 (Homo sapiens) (UniProt P42574); test: NVS_ENZ_hCASP3: NovaScreen (NVS) Enzymatic Assay for human Caspase 3 (CASP3) (AID 2283139)
# Summary of the method: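 Recombinant human caspase-3 from E. coli with a fluorogenic substrate, read by fluorescence 1 h after dosing. Primary screen in duplicate at 25 uM. Actives (for example ≥30% inhibition) rerun as concentration-response up to 50 uM.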
# CDK2 (gene 1017) = CDK2 (gene 1017) (UniProt P24941); test: NVS_ENZ_hCDK2: NovaScreen (NVS) Enzymatic Assay for human Cyclin-Cependent Kinase 2 (CDK2) (AID 2283144)
# Summary of the method: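 Cell-free recombinant human CDK2 with fluorescent substrate, product separated by electrophoretic mobility shift; 1 hr read. Primary screen at 25 uM in duplicate, actives retested in concentration-response up to 50 uM; loss of signal versus DMSO.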
# [4] = molecular target: human Casein Kinase 1-delta (CK1D), CSNK1D (gene 1453) (UniProt P48730); test: NVS_ENZ_hCK1D: NovaScreen (NVS) Enzymatic Assay for human Casein Kinase 1-delta (CK1D) (AID 2283148)
# Summary of the method: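 Recombinant human CK1-delta, cell-free; fluorescent substrate with electrophoretic mobility-shift separation of product, read 1 h after dosing. Single 25 uM duplicate screen, then concentration-response up to 50 uM; loss of signal vs DMSO.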
# [5] = molecular target: human Colony Stimulating Factor 1 Receptor (CSF1R), CSF1R (gene 1436) (UniProt P07333); test: NVS_ENZ_hCSF1R: NovaScreen (NVS) Enzymatic Assay for human Colony Stimulating Factor 1 Receptor (CSF1R) (AID 2283150)
# Protocol: NVS_ENZ_hCSF1R is a biochemical, single-readout assay that uses extracted gene-proteins in a cell-free assay. Measurements were taken 1 hour after chemical dosing in a 384-well plate.NVS_ENZ_hCSF1R is one of one assay component(s) measured or calculated from the NVS_ENZ_hCSF1R assay. It is designed to make measurements of enzyme activity, a form of enzyme reporter, as detected with fluorescence intensity signals by Fluorescence and electrophoretic mobility shift technology.Data from the assay component NVS_ENZ_hCSF1R was analyzed into 1 assay endpoint. This assay endpoint, NVS_ENZ_hCSF1R, was analyzed in the positive analysis fitting direction relative to DMSO as the negative control and baseline of activity. Using a type of enzyme reporter, loss-of-signal activity can be used to understand changes in the enzymatic activity as they relate to the gene CSF1R. Furthermore, this assay endpoint can be referred to as a primary readout, because this assay has produced multiple assay endpoints where this one serves a enzymatic activity function. To generalize the intended target to other relatable targets, this assay endpoint is annotated to the kinase intended target family, where the subfamily is receptor tyrosine kinase. […]
# [6] = molecular target: human Caspase 8 (CASP8), CASP8 (gene 841) (UniProt Q14790); test: NVS_ENZ_hCASP8: NovaScreen (NVS) Enzymatic Assay for human Caspase 8 (CASP8) (AID 2283146)
# Summary of the method: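 E. coli-expressed enzyme was used in a cell-free fluorogenic substrate assay read 1 h after dosing. Loss of signal was scored relative to DMSO, and the primary screen was run in duplicate at 25 uM.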
# Chain of human Caspase 5 (CASP5), CASP5 (gene 838) (P51878 whole entry, looked up): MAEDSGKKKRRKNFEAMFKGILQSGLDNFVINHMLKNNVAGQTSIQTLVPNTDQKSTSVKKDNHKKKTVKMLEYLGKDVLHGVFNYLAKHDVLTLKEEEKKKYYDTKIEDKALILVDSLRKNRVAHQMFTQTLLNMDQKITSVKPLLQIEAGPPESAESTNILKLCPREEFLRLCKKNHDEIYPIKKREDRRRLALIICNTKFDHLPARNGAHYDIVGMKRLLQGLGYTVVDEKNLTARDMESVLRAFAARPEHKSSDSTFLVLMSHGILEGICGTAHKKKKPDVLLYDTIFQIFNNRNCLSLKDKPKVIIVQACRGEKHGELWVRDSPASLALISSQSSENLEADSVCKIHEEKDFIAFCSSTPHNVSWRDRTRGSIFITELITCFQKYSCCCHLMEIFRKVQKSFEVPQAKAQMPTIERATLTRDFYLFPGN
# Chain of rat CYP3A2, Cyp3a2 (gene 266682) (P05183 whole entry, looked up): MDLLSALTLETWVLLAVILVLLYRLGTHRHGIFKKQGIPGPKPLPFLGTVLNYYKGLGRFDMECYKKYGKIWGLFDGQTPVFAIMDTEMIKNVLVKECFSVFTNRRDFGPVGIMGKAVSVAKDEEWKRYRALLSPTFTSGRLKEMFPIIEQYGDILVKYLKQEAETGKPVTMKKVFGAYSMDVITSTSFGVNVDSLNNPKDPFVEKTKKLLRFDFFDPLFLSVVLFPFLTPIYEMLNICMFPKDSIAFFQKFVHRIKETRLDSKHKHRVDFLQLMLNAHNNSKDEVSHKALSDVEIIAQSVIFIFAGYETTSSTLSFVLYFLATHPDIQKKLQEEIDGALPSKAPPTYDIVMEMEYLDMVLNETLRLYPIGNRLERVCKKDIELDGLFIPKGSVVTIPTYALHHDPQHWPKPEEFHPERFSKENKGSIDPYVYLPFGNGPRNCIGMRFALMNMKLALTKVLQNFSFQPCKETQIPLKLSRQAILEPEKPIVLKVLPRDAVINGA
# Chain of human AKT serine/threonine Kinase 2 (AKT2), AKT2 (gene 208) (P31751 whole entry, looked up): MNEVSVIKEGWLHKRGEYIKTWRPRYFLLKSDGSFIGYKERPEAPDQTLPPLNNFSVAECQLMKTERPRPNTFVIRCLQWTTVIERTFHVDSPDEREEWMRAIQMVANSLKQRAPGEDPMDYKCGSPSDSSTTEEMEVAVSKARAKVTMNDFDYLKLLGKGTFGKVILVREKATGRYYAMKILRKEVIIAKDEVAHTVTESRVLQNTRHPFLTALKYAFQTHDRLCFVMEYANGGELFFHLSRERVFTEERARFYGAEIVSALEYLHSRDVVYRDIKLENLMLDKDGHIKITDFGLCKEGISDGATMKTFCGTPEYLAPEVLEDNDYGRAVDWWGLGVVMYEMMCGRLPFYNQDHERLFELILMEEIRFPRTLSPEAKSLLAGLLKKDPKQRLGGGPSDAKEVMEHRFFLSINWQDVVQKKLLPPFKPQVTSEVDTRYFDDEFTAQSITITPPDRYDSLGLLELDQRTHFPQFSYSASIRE
# Chain of human Casein Kinase 1-delta (CK1D), CSNK1D (gene 1453) (P48730 whole entry, looked up): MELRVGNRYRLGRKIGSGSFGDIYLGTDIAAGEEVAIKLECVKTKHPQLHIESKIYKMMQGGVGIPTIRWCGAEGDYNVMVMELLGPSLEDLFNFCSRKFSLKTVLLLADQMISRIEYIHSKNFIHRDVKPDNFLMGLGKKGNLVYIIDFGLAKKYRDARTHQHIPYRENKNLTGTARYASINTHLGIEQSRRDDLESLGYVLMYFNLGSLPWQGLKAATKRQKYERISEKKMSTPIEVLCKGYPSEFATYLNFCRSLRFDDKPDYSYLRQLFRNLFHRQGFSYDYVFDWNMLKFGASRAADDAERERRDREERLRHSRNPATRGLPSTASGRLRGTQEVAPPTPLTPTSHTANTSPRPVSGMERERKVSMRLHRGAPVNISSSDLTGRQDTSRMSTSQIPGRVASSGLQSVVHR
# Chain of Caspase-3 (Homo sapiens) (P42574 whole entry, looked up): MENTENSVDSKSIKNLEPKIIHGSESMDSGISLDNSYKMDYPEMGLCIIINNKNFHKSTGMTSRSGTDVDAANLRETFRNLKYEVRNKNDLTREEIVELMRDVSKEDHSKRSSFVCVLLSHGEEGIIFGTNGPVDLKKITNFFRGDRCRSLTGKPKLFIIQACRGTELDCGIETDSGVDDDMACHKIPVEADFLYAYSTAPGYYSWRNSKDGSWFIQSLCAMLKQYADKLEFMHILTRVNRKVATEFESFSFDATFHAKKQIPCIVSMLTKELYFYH
# Chain of human Colony Stimulating Factor 1 Receptor (CSF1R), CSF1R (gene 1436) (P07333 whole entry, looked up): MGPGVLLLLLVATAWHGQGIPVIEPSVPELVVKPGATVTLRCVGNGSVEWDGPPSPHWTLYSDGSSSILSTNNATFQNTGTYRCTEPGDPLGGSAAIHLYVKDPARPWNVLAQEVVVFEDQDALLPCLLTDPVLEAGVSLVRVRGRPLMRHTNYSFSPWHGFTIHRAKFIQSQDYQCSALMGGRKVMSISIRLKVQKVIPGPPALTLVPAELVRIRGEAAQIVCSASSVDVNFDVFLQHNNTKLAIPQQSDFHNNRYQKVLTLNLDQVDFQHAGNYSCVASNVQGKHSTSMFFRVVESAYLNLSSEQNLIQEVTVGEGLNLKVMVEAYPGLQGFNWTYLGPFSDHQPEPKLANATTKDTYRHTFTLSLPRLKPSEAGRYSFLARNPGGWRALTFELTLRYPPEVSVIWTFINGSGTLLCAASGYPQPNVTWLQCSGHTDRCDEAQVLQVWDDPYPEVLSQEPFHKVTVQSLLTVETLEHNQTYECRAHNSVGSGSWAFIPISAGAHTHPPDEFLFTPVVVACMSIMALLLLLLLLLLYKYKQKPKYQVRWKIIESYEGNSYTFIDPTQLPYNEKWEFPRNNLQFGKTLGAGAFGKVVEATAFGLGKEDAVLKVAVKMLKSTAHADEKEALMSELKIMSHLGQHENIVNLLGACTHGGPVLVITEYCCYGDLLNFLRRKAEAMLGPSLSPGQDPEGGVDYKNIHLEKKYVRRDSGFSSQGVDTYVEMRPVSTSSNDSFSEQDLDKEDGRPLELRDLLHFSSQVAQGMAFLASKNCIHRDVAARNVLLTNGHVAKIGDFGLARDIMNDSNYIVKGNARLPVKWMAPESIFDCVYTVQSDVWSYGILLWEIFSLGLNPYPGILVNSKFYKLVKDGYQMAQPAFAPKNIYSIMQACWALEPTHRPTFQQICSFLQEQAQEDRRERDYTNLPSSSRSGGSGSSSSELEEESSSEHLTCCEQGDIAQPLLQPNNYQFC
# Chain of human Caspase 8 (CASP8), CASP8 (gene 841) (Q14790 whole entry, looked up): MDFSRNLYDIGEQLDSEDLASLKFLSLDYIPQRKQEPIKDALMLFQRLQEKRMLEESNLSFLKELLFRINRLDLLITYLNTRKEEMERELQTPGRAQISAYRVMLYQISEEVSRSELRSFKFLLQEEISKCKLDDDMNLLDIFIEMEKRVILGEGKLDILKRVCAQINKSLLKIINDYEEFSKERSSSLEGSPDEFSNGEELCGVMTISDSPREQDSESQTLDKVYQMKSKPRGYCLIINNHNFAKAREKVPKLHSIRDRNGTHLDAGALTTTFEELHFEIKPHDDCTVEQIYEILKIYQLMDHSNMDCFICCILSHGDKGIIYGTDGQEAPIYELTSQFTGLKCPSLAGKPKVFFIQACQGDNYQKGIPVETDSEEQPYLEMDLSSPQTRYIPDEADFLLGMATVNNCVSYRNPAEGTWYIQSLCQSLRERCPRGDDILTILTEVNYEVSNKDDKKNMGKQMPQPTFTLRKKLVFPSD
compound,measurement,setting,value
C#C[C@]1(O)CC[C@H]2[C@@H]3CCc4cc(O)ccc4[C@H]3CC[C@@]21C,AC50,[1],1.2 µM (active) and 2.59 µM (active) and 1.12 µM (active)
C[C@]12CC[C@@H]3c4ccc(O)cc4CC[C@H]3[C@@H]1CC[C@@H]2O,AC50,[1],1.48 µM (active)
same,outcome,[2],inactive
O=[N+]([O-])c1cc(N(CCO)CCO)ccc1NCCO,AC50,[3],8.66 µM (active)
Nc1ccc(N)c([N+](=O)[O-])c1,AC50,[3],8.68 µM (active) and 13.7 µM (active)
CCCCOCCOCCO,outcome,Caspase-3 (Homo sapiens),inactive
CC/C(=C(\c1ccccc1)c1ccc(OCCN(C)C)cc1)c1ccccc1,outcome,[2],inactive
same,outcome,CDK2 (gene 1017),inactive
same,outcome,[4],inactive
same,outcome,[5],inactive
O=C(c1ccc(OCCN2CCCCC2)cc1)c1c(-c2ccc(O)cc2)sc2cc(O)ccc12,outcome,[6],inactive
same,outcome,[4],inactive
